Source: PubChem BioAssay AID1159580 (chemical genetic matrix, 2015)
In all, about 5,500 compounds went through this assay and about 2,000 (36%) were called active. Roughly 18% stayed inconclusive and do not appear here. Rule as the data show it: active = normalized growth mostly below about 0.91 (no sharp cut-off); inconclusive = no clear call, values can overlap the other calls; inactive = mostly above about 0.92. The list shows a part of the results.

Assay: chemical genetic growth profiling, strain panel (AID 1159580);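 also: tested at 20 µM; growth read once vehicle control cultures reached saturation at 30 °C; 1 = growth at the plate median or of vehicle wells; lower values mean less growth of the strain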
Conditions: S. cerevisiae deletion strains, growth OD

Measured: normalized growth

O=[N+]([O-])O[C@@H]1CO[C@H]2[C@@H]1OC[C@@H]2O
inactive: locus YHR030C, strain SLT2, hits give low values 0.983 | locus YHR079C, strain IRE1, hits give low values 0.991 | locus YJL095W, strain BCK1, hits give low values 1 | locus YJR066W, strain TOR1, hits give low values 0.955 | locus YLR113W, strain HOG1, hits give low values 0.999 | locus YNL183C, strain NPR1, hits give low values 0.932 | locus YOR231W, strain MKK1, hits give low values 0.981 | locus YPL256C, strain CLN2, hits give low values 0.966
